Source: PubChem BioAssay
The source made the active and inactive calls.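 Rule for the calls, unless noted: active = visual image review flags a hit and inhibition of aggregation exceeds 20%; inconclusive = visual hit but inhibition at or below 20%; inactive = no hit on visual image review.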

Key:
[1] = inhibitors of TNFa-induced NFkB p65 translocation, primary screen, imaging, HUVEC, MLSMR starter and 10KST1 sets (AID 438;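 active = inhibition above 20% together with a positive visual image hit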;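 note: compound added about 3h40 before a 20 min TNFalpha stimulation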;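 for inhibition: signal is the nuclear over cytoplasmic p65 intensity ratio per well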); settings: HUVEC TNFa-induced p65 nuclear translocation; cell count: measured here: nuclei count (cytotoxicity indicator), at 2.08 µM; inhibition: at 2 µM, stronger effect = higher value, 0% TNFa-plus-vehicle, 100% no-TNFa wells
[2] = reduction of polyQ htt aggregates in cells – imaging, exon1htt(103Q)mCFP cells, high-content imaging, primary screen (AID 483); settings: exon1htt(103Q)mCFP cell line, aggregate imaging, at 2 µM; inhibition of aggregation: stronger effect = higher value; nuclei count: measured here: cell count, toxicity;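 note: compound exposure lasted 3 days before fixation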;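 for nuclei count: percent of the per-plate median nuclei count of sample wells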
[3] = endothelial E-selectin expression blockers – imaging, HUVEC, immunofluorescence, MLSMR starter and 10KST1 sets, primary screen (AID 487;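 active = visually confirmed hit in the image check and inhibition above 20%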;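 for inhibition: signal is fraction of cell area covered by stained E-selectin grains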;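 for nuclei count: 100% = median nuclei count of all wells on the same plate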); settings: HUVEC TNFalpha-induced E-selectin immunofluorescence imaging, at 2 µM; inhibition: stronger effect = higher value; nuclei count: measured here: cell number, toxicity
[4] = target: Voltage-gated potassium channel subunit beta-2 (Rattus norvegicus) (UniProt P62483); assay: inhibitors of rat Kvbeta2 reductase activity – biochemical, NADPH fluorescence, primary screen (AID 622;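 active = fluorescence slope higher than the sample average by over 3 SD, cut at about -0.22 in these data, passing the limit was not always enough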;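 note: slope of raw intensity against log time taken from 70 to 1610 s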); settings: recombinant KvBeta, 4-cyanobenzaldehyde reduction, at 10 µM, stronger effect = higher value
[5] = target: Voltage-gated potassium channel subunit beta-2 (Rattus norvegicus) (UniProt P62483); assay: enhancers of rat Kvbeta2 NADPH turnover – biochemical, NADPH fluorescence, primary screen (AID 623;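 active = NADPH fluorescence slope more negative than the mean of all samples by about 3 SD, 99.7% confidence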;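 note: fluorescence intensity change per second fitted from 20 to 320 s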); settings: Recombinant KvBeta, NADPH fluorescence decrease slope, 10 min; at 10 µM; stronger effect = lower value
[6] = target: Alpha-2C adrenergic receptor (Homo sapiens) (UniProt P18825); assay: compounds altering alpha2C-coupled GIRK flux – cell-based, HEK293 alpha2C/GIRK1/2, thallium flux, primary screen (AID 624;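 active = fluorescence slope after compound addition differing from the mean of all screened samples at 99.7% confidence, in either direction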;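 note: slope of fluorescence ratio to pre-addition baseline per second over 15 to 24 s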); settings: thallium flux BTC fluorescence, at 10 µM, actives lie on both sides
[7] = blockers of RIG-like receptor reporter activation – cell-based, Sendai virus stimulus, luciferase, 10K MLSCN set, TLR/RLR signaling modifier project, primary screen (AID 602276;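 active = inhibition at or above 50% at 10 µM; inactive = inhibition below 50%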;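 note: firefly luciferase from ISG56 promoter only with Renilla not read in this screen; 0% = Sendai virus plus DMSO and 100% = medium plus DMSO without virus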); settings: HEK293 RL24 IRF3 luciferase reporter, at 10 µM, stronger effect = higher value
[8] = TLR3 IRF3 reporter activation blockers – cell-based, poly I:C stimulus, luciferase, 10K MLSCN set, primary screen (AID 602277;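 active = inhibition of the reporter signal at or above 50%; inactive = inhibition below 50%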); settings: HEK293-TLR3 RL24 IRF3 luciferase reporter, at 10 µM, stronger effect = higher value

Sequence of Voltage-gated potassium channel subunit beta-2 (Rattus norvegicus) (P62483 whole entry, looked up): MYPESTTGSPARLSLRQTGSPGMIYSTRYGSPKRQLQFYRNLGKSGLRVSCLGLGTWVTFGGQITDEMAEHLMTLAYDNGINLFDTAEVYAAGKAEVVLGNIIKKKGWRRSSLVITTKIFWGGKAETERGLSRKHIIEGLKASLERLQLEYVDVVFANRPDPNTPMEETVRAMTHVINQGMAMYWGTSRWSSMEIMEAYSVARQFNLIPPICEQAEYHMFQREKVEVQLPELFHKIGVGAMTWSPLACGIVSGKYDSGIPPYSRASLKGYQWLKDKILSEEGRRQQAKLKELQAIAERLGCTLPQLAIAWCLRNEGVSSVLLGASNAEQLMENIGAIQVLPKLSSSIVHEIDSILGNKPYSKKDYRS
Sequence of Alpha-2C adrenergic receptor (Homo sapiens) (P18825 whole entry, looked up): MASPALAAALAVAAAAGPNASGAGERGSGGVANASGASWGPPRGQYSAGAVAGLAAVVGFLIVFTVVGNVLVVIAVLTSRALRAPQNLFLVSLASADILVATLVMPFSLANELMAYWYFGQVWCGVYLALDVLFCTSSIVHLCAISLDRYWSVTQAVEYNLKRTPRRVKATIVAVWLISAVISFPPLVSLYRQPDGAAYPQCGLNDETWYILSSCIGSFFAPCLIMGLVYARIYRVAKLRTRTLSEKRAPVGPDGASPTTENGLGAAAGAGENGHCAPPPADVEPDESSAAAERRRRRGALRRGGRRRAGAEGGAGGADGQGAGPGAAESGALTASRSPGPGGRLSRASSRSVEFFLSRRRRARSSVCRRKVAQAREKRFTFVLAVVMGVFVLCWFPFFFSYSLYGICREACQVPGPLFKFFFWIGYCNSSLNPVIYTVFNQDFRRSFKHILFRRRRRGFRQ

O=C(CSc1oc(-c2ccco2)nc1S(=O)(=O)c1ccccc1)NCC1CCCO1 (centres undefined)
cell count [1]: 497
inhibition [1]: -13.9% (inactive)
inhibition of aggregation [2]: 7.5% (inactive)
nuclei count [2]: 98.6%
inhibition [3]: -95% (inactive)
nuclei count [3]: 174%
fluorescence slope [4]: -0.492 (inactive)
NADPH fluorescence slope [5]: -4.8e-05 (inactive)
slope [6]: 0.00481 (inactive)
inhibition [7]: 9.95% (inactive)
inhibition [8]: 20.2% (inactive)

COc1ccccc1OCCOCCn1cnc2ccccc2c1=O
cell count [1]: 561
inhibition [1]: -2.8% (inactive)
inhibition of aggregation [2]: 24.9% (inactive)
nuclei count [2]: 79.3%
inhibition [3]: 2.6% (inactive)
nuclei count [3]: 94.4%
fluorescence slope [4]: -0.488 (inactive)
NADPH fluorescence slope [5]: -4.9e-05 (inactive)
slope [6]: 0.00575 (inactive)
inhibition [7]: 10.3% (inactive)
inhibition [8]: 12.5% (inactive)

O=C(CN1CCC(O)(c2ccc3c(c2)OCO3)CC1)OC1CCCCC1
cell count [1]: 459
inhibition [1]: -3.6% (inactive)
inhibition of aggregation [2]: 28.4% (inactive)
nuclei count [2]: 67.8%
inhibition [3]: -55.1% (inactive)
nuclei count [3]: 99.5%
fluorescence slope [4]: -0.313 (inactive)
NADPH fluorescence slope [5]: -4.7e-05 (inactive)
slope [6]: 0.00487 (inactive)
inhibition [7]: 8.26% (inactive)
inhibition [8]: 15.6% (inactive)

Cc1cccc(NC(=O)Nc2cccc(C#N)c2)n1
cell count [1]: 907
inhibition [1]: -1.7% (inactive)
inhibition of aggregation [2]: 10.2% (inactive)
nuclei count [2]: 112%
inhibition [3]: -77.1% (inactive)
nuclei count [3]: 121%
fluorescence slope [4]: -0.567 (inactive)
NADPH fluorescence slope [5]: -3.2e-05 (inactive)
slope [6]: 0.00605 (inactive)
inhibition [7]: -22.3% (inactive)
inhibition [8]: -135% (inactive)

COc1cccc(N(C(C)=O)c2nc(C)cc(C)c2C#N)c1
cell count [1]: 278
inhibition [1]: 13.4% (inactive)
inhibition of aggregation [2]: -28.3% (inactive)
nuclei count [2]: 113%
inhibition [3]: -47.7% (inactive)
nuclei count [3]: 102%
fluorescence slope [4]: -0.557 (inactive)
NADPH fluorescence slope [5]: -1.8e-05 (inactive)
slope [6]: 0.00529 (inactive)
inhibition [7]: 17.6% (inactive)
inhibition [8]: 28.7% (inactive)

COc1cccc(-n2nc(C(=O)Nc3ccc4c(c3)OCO4)c3ccccc3c2=O)c1
cell count [1]: 741
inhibition [1]: 1.6% (inactive)
inhibition of aggregation [2]: -5.9% (inactive)
nuclei count [2]: 98.3%
inhibition [3]: -27% (inactive)
nuclei count [3]: 118%
fluorescence slope [4]: -0.601 (inactive)
NADPH fluorescence slope [5]: -3.9e-05 (inactive)
slope [6]: 0.0101 (inactive)
inhibition [7]: 3.08% (inactive)
inhibition [8]: -20.2% (inactive)

Cc1cc2nc(C3CCN(CC4COc5ccccc5O4)CC3)[nH]c2cc1C (centres undefined)
cell count [1]: 746
inhibition [1]: -8.3% (inactive)
inhibition of aggregation [2]: -2.5% (inactive)
nuclei count [2]: 92%
inhibition [3]: -56.9% (inactive)
nuclei count [3]: 107%
fluorescence slope [4]: -0.433 (inactive)
NADPH fluorescence slope [5]: -1.9e-05 (inactive)
slope [6]: 0.00449 (inactive)
inhibition [7]: -0.371% (inactive)
inhibition [8]: -21.4% (inactive)

O=C(c1ccco1)N1CCN(S(=O)(=O)c2ccc(Oc3ccccc3)cc2)CC1
cell count [1]: 243
inhibition [1]: 22.6% (inactive)
inhibition of aggregation [2]: -4.9% (inactive)
nuclei count [2]: 77.4%
inhibition [3]: -81.4% (inactive)
nuclei count [3]: 111%
fluorescence slope [4]: -0.519 (inactive)
NADPH fluorescence slope [5]: 2.5e-06 (inactive)
slope [6]: 0.00632 (inactive)
inhibition [7]: 5.47% (inactive)
inhibition [8]: -52.2% (inactive)

Cc1cc(C)n(-c2ccc(C(=O)Nc3ccc4c(c3)OCCO4)cc2)n1
cell count [1]: 529
inhibition [1]: -16.3% (inactive)
inhibition of aggregation [2]: -2.4% (inactive)
nuclei count [2]: 103%
inhibition [3]: 11.9% (inactive)
nuclei count [3]: 110%
fluorescence slope [4]: -0.254 (inactive)
NADPH fluorescence slope [5]: -2.3e-05 (inactive)
slope [6]: 0.00537 (inactive)
inhibition [7]: -19.7% (inactive)
inhibition [8]: -108% (inactive)

Cn1ccnc1SCC(=O)Nc1ccc2ccccc2c1
cell count [1]: 228
inhibition [1]: 9.6% (inactive)
inhibition of aggregation [2]: 13.5% (inactive)
nuclei count [2]: 120%
inhibition [3]: -14.1% (inactive)
nuclei count [3]: 105%
fluorescence slope [4]: -0.519 (inactive)
NADPH fluorescence slope [5]: -4.1e-05 (inactive)
slope [6]: 0.00777 (inactive)
inhibition [7]: 2.61% (inactive)
inhibition [8]: -32.6% (inactive)

Cc1cccc(Nc2nc(N)nc(CN3CCC(C(N)=O)CC3)n2)c1C
cell count [1]: 720
inhibition [1]: -4.3% (inactive)
inhibition of aggregation [2]: -5.8% (inactive)
nuclei count [2]: 108%
inhibition [3]: -35% (inactive)
nuclei count [3]: 123%
fluorescence slope [4]: -0.628 (inactive)
NADPH fluorescence slope [5]: -2.1e-05 (inactive)
slope [6]: 0.0067 (inactive)
inhibition [7]: -22.9% (inactive)
inhibition [8]: -60.3% (inactive)

C/C(=N\O)C(=O)NCc1ccccn1
cell count [1]: 290
inhibition [1]: 0.5% (inactive)
inhibition of aggregation [2]: 4.5% (inactive)
nuclei count [2]: 108%
inhibition [3]: -55.3% (inactive)
nuclei count [3]: 104%
fluorescence slope [4]: -0.431 (inactive)
NADPH fluorescence slope [5]: 1.8e-05 (inactive)
slope [6]: 0.00348 (inactive)
inhibition [7]: -4.43% (inactive)
inhibition [8]: -25.9% (inactive)

CCc1nn2c(=O)cc(CSc3nc4sc5c(c4c(=O)n3C)CCCC5)nc2s1
cell count [1]: 536
inhibition [1]: -14.1% (inactive)
inhibition of aggregation [2]: -13.9% (inactive)
nuclei count [2]: 118%
inhibition [3]: 38% (inactive)
nuclei count [3]: 65.2%
fluorescence slope [4]: -0.598 (inactive)
NADPH fluorescence slope [5]: 4.1e-05 (inactive)
slope [6]: 0.00602 (inactive)
inhibition [7]: -3.07% (inactive)
inhibition [8]: -3.25% (inactive)

O=S1(=O)CCC(NS(=O)(=O)/C=C/c2ccccc2)C1 (centres undefined)
cell count [1]: 566
inhibition [1]: -1.6% (inactive)
inhibition of aggregation [2]: 2% (inactive)
nuclei count [2]: 119%
inhibition [3]: -1.4% (inactive)
nuclei count [3]: 96.4%
fluorescence slope [4]: -0.386 (inactive)
NADPH fluorescence slope [5]: -0.000106 (inactive)
slope [6]: 0.00742 (inactive)
inhibition [7]: 4.67% (inactive)
inhibition [8]: 14.6% (inactive)
